The list is not random: actives were taken first. Their share in the collection is about 1.5%.
CD11b adhes inh – CD11b/CD18-fibrinogen binding inhibition; P05107+P11215; K562 CD11b/CD18 adhesion to fibrinogen, ATPlite luminescence; Mn2+ added to activate the integrin; inhibition, % at 10 µM; 0.54% of 93,000 active;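 active = primary inhibition of 50% or more at 10 µM, then 40% or more on retest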
Mac1 fbg enh – increases human CD11b/CD18 adhesion to fibrinogen | P05107+P11215 | K562 CD11b/CD18 adhesion to fibrinogen, ATPlite luminescence | activation, % at 10 µM | 0.07% of 93,000 active;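 active = 10 µM primary screen giving 50% or more activity, confirmed by 40% or more on retest at that dose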
S1P2 agonist – S1P2 (human) receptor agonism. S1P2-expressing cell line, agonist reporter read-out. O95136. 0.46% of 97,000 active. activation, % at 4.5 µM; in the data active = activation above about 16%;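 note: 0% = vehicle low control and 100% = maximal reference agonist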
GALR2 agonist – GALR2 (human) receptor agonism; O43603; GALR2-expressing cells, agonist activation read-out; activation, % (concentration not given with the values); 0.48% of 140,000 active; AID 803; in the data active = activation above about 5%, passing the limit was not always enough;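 note: 0% = vehicle buffer wells and 100% = reference agonist at full effect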
S1P2 blocker – antagonists of human S1P2 receptor. O95136. cell-based S1P2 antagonist assay, inhibition at 5 uM. inhibition, % at 5 µM. 0.21% of 97,000 active. AID 736; in the data active = inhibition above about 45%;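 note: CRE beta-lactamase reporter cells expressing human S1P2 stimulated with S1P; 0% = agonist at EC80 alone and 100% = agonist plus reference antagonist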
GALR2 antag – blocks the human galanin receptor 2. O43603. GALR2-expressing cells, antagonist mode. inhibition, % at 4 µM. 0.39% of 140,000 active. AID 828; in the data active = inhibition above about 27%;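 note: cells stimulated with galanin 1-16 at roughly its EC80; 0% = agonist challenge control and 100% = basal control without agonist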
Active calls of the source: *.

COCC(C)N=C1NN=C(c2c[nH]c3ccccc23)CS1 (stereo unspecified) was read as GALR2 agonist -2 and GALR2 antag 8.
For CCS(=O)(=O)c1nc(S(=O)(=O)c2ccc(Cl)cc2)c(N2CCc3ccccc3C2)s1 the results were GALR2 agonist 0 and GALR2 antag 5.
`Cc1c(C(=O)N/N=C/c2ccccc2)[nH]c2ccc(Cl)cc12` gave CD11b adhes inh 0, Mac1 fbg enh 4, GALR2 agonist -1 and GALR2 antag 4.
`COc1ccc(C2SCC(C(=O)NCc3ccc(F)cc3)N2C(C)=O)cc1` (stereo unspecified) gave CD11b adhes inh -6, Mac1 fbg enh -1, S1P2 agonist 22*, GALR2 agonist -3, S1P2 blocker -14 and GALR2 antag 4.
O=C(CNS(=O)(=O)c1ccccc1)NCC(=O)OCc1ccc(C(=O)c2ccccc2)cc1 was read as GALR2 agonist -1 and GALR2 antag 0.
For CC(C)(C)C(=O)Nc1nc(=S)ss1 the results were CD11b adhes inh 66*, Mac1 fbg enh -6, S1P2 agonist 1, GALR2 agonist 0, S1P2 blocker -21 and GALR2 antag -11.
Cc1sc2ncnc(NCC3(N4CCOCC4)CCCCC3)c2c1C was read as CD11b adhes inh 52, Mac1 fbg enh 0, S1P2 agonist -5, GALR2 agonist -3, S1P2 blocker -11 and GALR2 antag -6.
For CCc1ccc(-c2csc(NC(=O)COC(=O)CCc3nc4ccccc4s3)n2)cc1 the results were GALR2 agonist 0 and GALR2 antag -1.
Screening C/C(=N/NC(=O)c1ccncc1)c1cc2ccc(O)cc2oc1=O returned GALR2 agonist 7.5* and GALR2 antag -24.
Screening CCOC(=O)C(NCCc1ccccc1F)(NC(C)=O)C(F)(F)F (stereo unspecified) returned CD11b adhes inh -12, Mac1 fbg enh 1, GALR2 agonist 0 and GALR2 antag -7.
`CCc1ccc(-c2nc(CSCC(=O)N3CCN(c4ncccn4)CC3)c(C)o2)cc1` gave CD11b adhes inh 79*, Mac1 fbg enh -7, S1P2 agonist -6, GALR2 agonist -2, S1P2 blocker 26 and GALR2 antag -1.
For Cc1ccc(-c2c[n+](CC(=O)OCc3ccccc3)c3n2CCC3)cc1 the results were GALR2 agonist -1 and GALR2 antag -7.
For Fc1ccc(CSc2nc3ccccc3[nH]2)c2ccccc12 the results were CD11b adhes inh 77*, Mac1 fbg enh -8, S1P2 agonist 2, GALR2 agonist -3, S1P2 blocker -24 and GALR2 antag 3.
COc1ccc(CC(=O)Nc2ccc(-c3noc(COc4ccccc4C)n3)cc2)cc1 was read as CD11b adhes inh -21, Mac1 fbg enh 10, GALR2 agonist 7.8* and GALR2 antag 4.
Screening Cc1c(C(=O)Nc2ccc(OC(F)(F)F)cc2)sc2nc3n(c(=O)c12)CCC3 returned S1P2 agonist -4, GALR2 agonist -1, S1P2 blocker 58* and GALR2 antag 15.
For Cc1ccc(/C=C/C(=O)C2C(=O)c3ccccc3C2=O)cc1 the results were CD11b adhes inh 95*, Mac1 fbg enh -12, S1P2 agonist -8, GALR2 agonist -3, S1P2 blocker 14 and GALR2 antag 9.
CN(C)/C=C(/C#N)C(=O)c1cccc(Oc2ccc(C(C)(C)C)cc2)c1 was read as CD11b adhes inh 82*, Mac1 fbg enh -8, S1P2 agonist -4, GALR2 agonist 1, S1P2 blocker -39 and GALR2 antag -9.
CCc1nc2ccc(C)cc2c(C(=O)NC2CCCCC2C)c1C (stereo unspecified) was read as S1P2 agonist -1, GALR2 agonist -1, S1P2 blocker 16 and GALR2 antag -9.
O=C(CS(=O)(=O)c1ccccc1)N1CCCCCC1 was read as CD11b adhes inh -22, Mac1 fbg enh 14, S1P2 agonist -6, GALR2 agonist -3, S1P2 blocker 5 and GALR2 antag 9.
For CCOc1cc(CNCCO)cc(Br)c1OCc1ccccc1Cl the results were CD11b adhes inh 74*, Mac1 fbg enh -7, S1P2 agonist -4, GALR2 agonist -2, S1P2 blocker 6 and GALR2 antag 10.
For CCC1=Nc2cc(C(=O)NCCCOC)ccc2Sc2ccccc21 the results were CD11b adhes inh -6, Mac1 fbg enh -2, S1P2 agonist -1, GALR2 agonist -2, S1P2 blocker -2 and GALR2 antag 5.
Screening Cc1ccc(-c2nc(N/N=C/c3cccc([N+](=O)[O-])c3)c3ccccc3n2)cc1 returned S1P2 agonist -5, GALR2 agonist -1, S1P2 blocker 19 and GALR2 antag 5.
O=S(=O)(Nc1nc2ccccc2nc1NCc1ccco1)c1ccc(Cl)cc1 was read as S1P2 agonist -6, GALR2 agonist -2, S1P2 blocker -1 and GALR2 antag -4.
CN(Cc1ccccc1)Cc1nc2c(c(=O)n(C)c(=O)n2C)n1Cc1ccc(F)cc1 was read as CD11b adhes inh -6, Mac1 fbg enh 10, S1P2 agonist 39*, GALR2 agonist -1, S1P2 blocker 0 and GALR2 antag -3.
COc1cc(C)c(NC(=S)Nc2cccc(Cl)c2C)cc1OC was read as CD11b adhes inh 21, Mac1 fbg enh -5, GALR2 agonist -1 and GALR2 antag 3.
Nc1nsc2ccccc12 was read as CD11b adhes inh -20, Mac1 fbg enh -1, S1P2 agonist -3, GALR2 agonist -2, S1P2 blocker 50* and GALR2 antag 50*.
Cc1ccccc1-n1nc(C(=O)c2cccs2)cc(-c2nc3ccccc3[nH]2)c1=N was read as S1P2 agonist 24*, GALR2 agonist -3, S1P2 blocker -12 and GALR2 antag 12.
`Cc1ccc(/C=C/C(=O)Nc2sc3c(c2C#N)CCCC3)o1` gave CD11b adhes inh -8, Mac1 fbg enh 37, GALR2 agonist 5.7* and GALR2 antag 1.
Cc1cccc(OCC(O)CN2CC3(C)CC2CC(C)(C)C3)c1 (stereo unspecified) was read as GALR2 agonist 6.8* and GALR2 antag 4.
`CCN(CC)c1ncnc2c1[nH]c1ccccc12` gave CD11b adhes inh 0, Mac1 fbg enh -1, S1P2 agonist -7, GALR2 agonist -3, S1P2 blocker -6 and GALR2 antag 24.
For O=C(c1ccccc1)N(Cc1ccc2c(c1)OCO2)Cc1nc2ccccc2c(=O)[nH]1 the results were CD11b adhes inh -5, Mac1 fbg enh 2, S1P2 agonist -5, GALR2 agonist 0, S1P2 blocker 12 and GALR2 antag -2.
CCCc1ccc(-c2cc(C(=O)Nc3ccc([N+](=O)[O-])cn3)c3ccccc3n2)cc1 was read as CD11b adhes inh 23, Mac1 fbg enh -5, GALR2 agonist 0 and GALR2 antag -11.
CCc1c(C)nc2ncnn2c1NCCc1ccc(OC)c(OC)c1 was read as S1P2 agonist -16, GALR2 agonist -2, S1P2 blocker 7 and GALR2 antag 5.
Nc1c(C(=O)NCCN2CCOCC2)c2nc3ccccc3nc2n1CCc1ccccc1 was read as CD11b adhes inh -15, Mac1 fbg enh 0, S1P2 agonist 29*, GALR2 agonist 8.6*, S1P2 blocker -4 and GALR2 antag -20.
For COCCn1c(SCC(=O)Nc2nc3ccccc3s2)nnc1-c1ccoc1C the results were S1P2 agonist 16*, GALR2 agonist -2, S1P2 blocker -19 and GALR2 antag 6.
